In PubChem BioAssay AID1159580 (chemical genetic matrix, 2015):
Hit rate of the full screen: of about 5,500 compounds, about 2,000 (36%) were called active. Not shown: some 18% with an inconclusive outcome. Rule as the data show it: active = normalized growth mostly below about 0.91 (no sharp cut-off); inconclusive = no clear call, values can overlap the other calls; inactive = mostly above about 0.92. The list shows a part of the results.

Test: chemical genetic growth profiling, strain panel (AID 1159580);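 also: tested at 20 µM; growth read once vehicle control cultures reached saturation at 30 °C; 1 = growth at the plate median or of vehicle wells; lower values mean less growth of the strain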
Conditions: growth OD

Measured: normalized growth

O=C(O)C1=C[C@@H](O)[C@@H](O)[C@H](O)C1
inactive: S. cerevisiae deletion strains, locus YJR043C, strain POL32, active compounds read low 1.02 | S. cerevisiae deletion strains, locus YJR066W, strain TOR1, active compounds read low 0.928 | S. cerevisiae deletion strains, locus YJR075W, strain HOC1, active compounds read low 1.01 | S. cerevisiae deletion strains, locus YKL009W, strain mrt4, active compounds read low 1 | S. cerevisiae deletion strains, locus YKL068W, active compounds read low 1 | S. cerevisiae deletion strains, locus YKL085W, strain MDH1 (second series), active compounds read low 1.01 | S. cerevisiae deletion strains, locus YKL085W, strain MDH1, active compounds read low 1.01 | S. cerevisiae deletion strains, locus YKL160W, strain elf1, active compounds read low 0.987 | S. cerevisiae deletion strains, locus YKR001C, strain vps1, active compounds read low 1.07 | S. cerevisiae deletion strains, locus YKR026C, strain gcn3, active compounds read low 0.999 | S. cerevisiae deletion strains, locus YKR091W, strain srl3, active compounds read low 0.969 | S. cerevisiae deletion strains, locus YLL001W, strain dnm1, active compounds read low 0.995 | S. cerevisiae deletion strains, locus YLL026W, active compounds read low 0.975 | S. cerevisiae deletion strains, locus YLL041C, strain sdh2, active compounds read low 0.978 | S. cerevisiae deletion strains, locus YLR027C, strain aat2, active compounds read low 0.996 | S. cerevisiae deletion strains, locus YLR039C, strain RIC1, active compounds read low 1.1 | S. cerevisiae deletion strains, locus YLR058C, strain SHM2, active compounds read low 1.01 | S. cerevisiae deletion strains, locus YLR102C, strain apc9, active compounds read low 1.01 | S. cerevisiae deletion strains, locus YLR113W, strain HOG1, active compounds read low 1.01 | S. cerevisiae deletion strains, locus YLR221C, strain rsa3, active compounds read low 0.982 | S. cerevisiae deletion strains, locus YLR258W, strain gsy2, active compounds read low 0.974 | S. cerevisiae deletion strains, locus YLR262C, strain YPT6 (second series), active compounds read low 0.952 | S. cerevisiae deletion strains, locus YLR262C, strain YPT6, active compounds read low 1.13 | S. cerevisiae deletion strains, locus YLR268W, strain sec22, active compounds read low 1.05 | S. cerevisiae deletion strains, locus YLR320W, strain mms22, active compounds read low 0.985 | S. cerevisiae deletion strains, locus YLR330W, strain CHS5, active compounds read low 1.01 | S. cerevisiae deletion strains, locus YLR342W, strain FKS1 (second series), active compounds read low 1.05 | S. cerevisiae deletion strains, locus YLR342W, strain FKS1, active compounds read low 0.985 | S. cerevisiae deletion strains, locus YLR357W, strain rsc2, active compounds read low 0.973 | S. cerevisiae deletion strains, locus YLR370C, strain arc18, active compounds read low 0.994 | S. cerevisiae deletion strains, locus YLR371W, strain rom2, active compounds read low 1.02 | S. cerevisiae deletion strains, locus YLR384C, strain iki3, active compounds read low 0.979 | S. cerevisiae deletion strains, locus YLR418C, strain cdc73, active compounds read low 0.986 | S. cerevisiae deletion strains, locus YML016C, strain PPZ1, active compounds read low 1.02 | S. cerevisiae deletion strains, locus YML032C, strain rad52, active compounds read low 0.993 | S. cerevisiae deletion strains, locus YML120C, strain ndi1, active compounds read low 0.982 | S. cerevisiae deletion strains, locus YML124C, strain tub3, active compounds read low 1 | S. cerevisiae deletion strains, locus YMR058W, strain fet3, active compounds read low 0.973 | S. cerevisiae deletion strains, locus YMR078C, strain ctf18, active compounds read low 1.01 | S. cerevisiae deletion strains, locus YMR125W, strain sto1, active compounds read low 0.968 | S. cerevisiae deletion strains, locus YMR129W, active compounds read low 0.986 | S. cerevisiae deletion strains, locus YMR205C, strain PFK2, active compounds read low 0.984 | S. cerevisiae deletion strains, locus YMR223W, strain ubp8, active compounds read low 0.987 | S. cerevisiae deletion strains, locus YMR231W, strain pep5, active compounds read low 0.967 | S. cerevisiae deletion strains, locus YMR263W, strain SAP30, active compounds read low 1.02 | S. cerevisiae deletion strains, locus YMR307W, strain GAS1, active compounds read low 1.04 | S. cerevisiae deletion strains, locus YNL067W, strain RPL9B, active compounds read low 1.01 | S. cerevisiae deletion strains, locus YNL071W, strain lat1, active compounds read low 0.982 | S. cerevisiae deletion strains, locus YNL183C, strain NPR1, active compounds read low 0.962 | S. cerevisiae deletion strains, locus YNL209W, strain ssb2, active compounds read low 0.983 | S. cerevisiae deletion strains, locus YNL233W, strain BNI4, active compounds read low 1.03 | S. cerevisiae deletion strains, locus YNL248C, strain rpa49, active compounds read low 0.965 | S. cerevisiae deletion strains, locus YNL250W, strain rad50, active compounds read low 1.03 | S. cerevisiae deletion strains, locus YNL271C, strain bni1, active compounds read low 1.01 | S. cerevisiae deletion strains, locus YNL298W, strain CLA4, active compounds read low 1.01 | S. cerevisiae deletion strains, locus YNL307C, strain MCK1, active compounds read low 1.02 | S. cerevisiae deletion strains, locus YNL322C, strain KRE1 (second series), active compounds read low 0.986 | S. cerevisiae deletion strains, locus YNR049C, strain mso1, active compounds read low 0.989 | S. cerevisiae deletion strains, locus YNR052C, strain pop2, active compounds read low 1.01 | S. cerevisiae deletion strains, locus YOL012C, strain htz1 0.985 | S. cerevisiae deletion strains, locus YOL147C, strain pex11, active compounds read low 0.993 | S. cerevisiae deletion strains, locus YOR001W, strain rrp6, active compounds read low 0.993 | S. cerevisiae deletion strains, locus YOR061W, strain CKA2, active compounds read low 1.01 | S. cerevisiae deletion strains, locus YOR069W, strain VPS5, active compounds read low 1.01 | S. cerevisiae deletion strains, locus YOR070C, strain gyp1, active compounds read low 0.996 | S. cerevisiae deletion strains, locus YOR080W, strain dia2, active compounds read low 0.99 | S. cerevisiae deletion strains, locus YOR083W, strain WHI5, active compounds read low 0.982 | S. cerevisiae deletion strains, locus YOR106W, strain vam3, active compounds read low 0.972 | S. cerevisiae deletion strains, locus YOR136W, strain idh2, active compounds read low 1.01 | S. cerevisiae deletion strains, locus YOR144C, strain elg1, active compounds read low 1 | S. cerevisiae deletion strains, locus YOR184W, strain ser1, active compounds read low 1.02 | S. cerevisiae deletion strains, locus YOR231W, strain MKK1, active compounds read low 0.981 | S. cerevisiae deletion strains, locus YOR265W, strain rbl2, active compounds read low 0.977 | S. cerevisiae deletion strains, locus YOR270C, strain vph1, active compounds read low 0.969 | S. cerevisiae deletion strains, locus YOR290C, strain snf2, active compounds read low 0.988 | S. cerevisiae deletion strains, locus YOR316C, strain cot1, active compounds read low 0.996 | S. cerevisiae deletion strains, locus YPL051W, strain arl3, active compounds read low 0.977 | S. cerevisiae deletion strains, locus YPL078C, strain atp4, active compounds read low 0.987 | S. cerevisiae deletion strains, locus YPL106C, strain sse1, active compounds read low 0.973 | S. cerevisiae deletion strains, locus YPL240C, strain hsp82, active compounds read low 0.989 | S. cerevisiae deletion strains, locus YPL241C, strain CIN2, active compounds read low 1.01 | S. cerevisiae deletion strains, locus YPL256C, strain CLN2, active compounds read low 0.978 | S. cerevisiae deletion strains, locus YPR119W, strain clb2, active compounds read low 1 | S. cerevisiae deletion strains, locus YPR141C, strain kar3, active compounds read low 1 | S. cerevisiae deletion strains, locus YPR163C, strain tif3, active compounds read low 0.995 | S. cerevisiae deletion strains, locus YPR167C, strain met16, active compounds read low 0.999 | S. cerevisiae deletion strains, strain wtn01, active compounds read low 1.05 | S. cerevisiae strains, strain wild type, active compounds read low 1.02
